This is an account of results in PubChem BioAssay AID720533 (National Center for Advancing Translational Sciences (NCATS), 2013).

Values joined by “and” are separate entries in the source; they are usually repeats but may differ in a detail not shown here. Equal entries are not always repeated. Hit rate of the full screen: of about 18,000 compounds, about 750 (4.2%) were called active. Entries that show only a call come without a potency. Not shown: some 13% with an inconclusive outcome. Only a selection was taken, and actives are over-represented in it overall. Values without a mark were called inactive. The call rests on the fitted dose curve; tested in HEK293 cells. Starred links: 1 amine or outer side, 2 acyl side, 3 side chain; linkers in the order of their positions; H or OH if unused. Positions of bridges follow the written chain, without caps; N, C: chain ends. Non-standard residues stand in square brackets, D forms with d. Residues, ends and D or L forms follow the SMILES beside them. *: point of attachment. X15 = NC1=N[C@@H]([C@H](N[*:1])C(=O)[*:2])C[C@H](O)N1; ΔAla(Z-3-ureido) = NC(=O)N/C=C(\N)C(=O)O; β3hOrn = NCCC[C@H](N)CC(=O)*; Dap = NC[C@H](N)C(=O)O
Potency means the concentration at half of the fitted maximal effect.

The nature of this test: qHTS for Inhibitors of binding or entry into cells for Lassa Virus. Conditions: Lassa virus pseudotyped entry inhibition, cell-based qHTS; series mostly up to 49.2 µM.
As to `O=C(O)C1=CCCN(CCON=C(c2ccccc2)c2ccccc2)C1`, the activity change, negative = inhibition entry is “inactive”.
With `CN1CCCC1CCO[C@@](C)(c1ccccc1)c1ccc(Cl)cc1` (stereo partly drawn), the Potency was 12.6 µM (active).
Turning to `CCCCCCN1C[C@@H](O)[C@H](n2cc(-c3ccc(F)cc3)nn2)C[C@H]1c1ccccc1`, the activity change, negative = inhibition result is “inactive”.
Regarding `CCOC(=O)C1C/C(=C\C(C)=O)c2cccc(C(F)(F)F)c2O1` (stereo not drawn), the activity change, negative = inhibition result was “inactive”.
Consider `C=C(C(C)=O)C(O)c1cccs1` (stereo not drawn), for which the activity change, negative = inhibition entry was “inactive”.
Same read-out and setting: the same measure for `O=C(CCN1Cc2ccccc2OC(c2ccccc2)C1)N[C@@H]1CS(=O)(=O)C[C@H]1O` (stereo partly drawn): “inactive”; for `CO[C@]1(NC(=O)CSC(F)F)C(=O)N2C(C(=O)O)=C(CSc3nnnn3CCO)CO[C@H]21`: “inactive”; for `Cc1csc(-c2nc3ccccc3n2C)n1`: “inactive”.
Same read-out and setting: under `COc1ccc(Nc2ncnc3ccc(OC)cc23)cc1` stands “inactive”; under `CC1OC(OCC2OC(Oc3c(-c4ccc(O)c(O)c4)oc4cc(O)cc(O)c4c3=O)C(O)C(O)C2O)[C@@H](O)C(O)C1O` (stereo partly drawn), “inactive”; under `COCOc1cc(OC)ccc1C(=O)/C=C/c1ccc([N+](=O)[O-])cc1`, “inactive”.
As for `CC(=O)OCC(COC(C)=O)OC(C)=O`, the activity change, negative = inhibition entry is “inactive”.
As for `COc1cc(C(=O)N2CCOCC2)cc(OC)c1OC`, the activity change, negative = inhibition entry was “inactive”.
Still for that read-out and setting: under `COC1=C[C@H](C(=O)NCc2ccccc2)[C@@]2(C)Cc3ccccc3[C@@H]2CC1=O` stands -4.25% [at 8.59 µM]; under `CCOC(=O)C1=C(C(=O)OCC)C(C(=O)OCC)N(S(=O)(=O)C(F)(F)F)c2ccccc21` (stereo not drawn), “inactive”; under `OCC1CCCN(c2nc3cc4c(cc3cc2CNCc2cccs2)OCO4)C1` (stereo not drawn), “inactive”.
As to `Cc1ccc(-c2ccc(CN3C(C(C)C)C(=O)N(Cc4cn(CCC5OCCCO5)nn4)CCS3(=O)=O)cc2)cc1` (stereo not drawn), the activity change, negative = inhibition entry was “inactive”.
On the same count and under the same terms, the same measure for `Nc1nc(/C(=C/CC(=O)O)C(=O)N[C@@H]2C(=O)N3C(C(=O)O)=CCS[C@H]23)cs1`: “inactive”; for `CNc1ncnc2ccc(-c3cccc(NS(C)(=O)=O)c3)cc12`: “inactive”; for `CCOC(=O)CCN1C(=O)[C@@H]2[C@H]3[C@H](O)[C@H](O)CC(=NOCC(C)C)[C@@H]3CC[C@H]2C1=O`: -24.6% [at 8.59 µM].
On the same count and under the same terms, under `O=C(C=Cc1ccccc1)Nc1cccc(C(=O)N2CCCCC2)c1` stands “inactive”.
On to `COc1cccc([C@@H]2Oc3ccc(Br)cc3C(=O)[C@H]2OC(=O)NCCc2ccc(OC)c(OC)c2)c1`, for which the activity change, negative = inhibition result was “inactive”.
`Nc1ncnc2c1ncn2C1CC(O)C(CO)O1` (stereo not drawn): the activity change, negative = inhibition result was “inactive”.
Regarding `COc1ccc(CC(N)C(=O)NC2C(O)[C@H](n3cnc4c(N(C)C)ncnc43)O[C@@H]2CO)cc1` (stereo partly drawn), the Potency is 3.98 µM (active).
For the molecule `Nc1nccc(-c2c(-c3ccc(F)cc3)ncn2CCCN2CCOCC2)n1`, the activity change, negative = inhibition entry is “inactive”.
Turning to `NCCC[C@H](N)CC(=O)N[C@H]1CNC(=O)[C@H]([C@H]2C[C@H](O)NC(N)=N2)NC(=O)/C(=C/NC(N)=O)NC(=O)[C@H](CO)NC(=O)[C@H](CO)NC1=O` (β3hOrn-[Dap]SS[ΔAla(Z-3-ureido)][X15]; lactam 1-C), the activity change, negative = inhibition result is “inactive”.
The same measure, in the same setting: under `CN1CCC[C@@H]1CCO[C@](C)(c1ccccc1)c1ccc(Cl)cc1` stands -29.2% [at 17.8 µM]; under `CCS(=O)(=O)N(C)[C@@H]1c2cc(C#N)ccc2OC(C)(C)[C@H]1O`, “inactive”; under `COCCN1C(=S)NC(c2cccc(F)c2)C(C(=O)OC)=C1C` (stereo not drawn), 11% [at 8.59 µM].
Same read-out and setting: under `Cc1nc2cc(NC(=O)[C@@H]3C[C@@H](Sc4ccccn4)CN3Cc3ccccc3C)ccc2s1` stands “inactive”.
Same read-out and setting: under `c1ccc(CN2CCN(Cc3ccc4c(c3)CN(Cc3c[nH]c5ccccc35)CCO4)CC2)nc1` stands “inactive”.
In the case of `CC1C(=O)N(Cc2cn(Cc3ccco3)nn2)CCS(=O)(=O)N1Cc1ccc(-c2cccc(CO)c2)cc1` (stereo not drawn), the activity change, negative = inhibition result is “inactive”.
The same measure, in the same setting: the same measure for `COC(=O)CC1c2ccccc2C(Cc2ccc(OC)cc2)=C(C)N1C(=O)OC` (stereo not drawn): 25.9% [at 8.59 µM] and -25.2% [at 8.59 µM]; for `CC1=C[C@H]2c3ccccc3C[C@H]2CO[C@]12C(=O)N(Cc1ccc(Br)cc1)c1ccccc12`: 16.7% [at 8.59 µM].
On the same count and under the same terms, under `NCCCNCCCCN(CCCN)/[N+]([O-])=N/O` stands “inactive”; under `C[C@@H](O)[C@@H]1NC(=O)[C@H](CCCCN)NC(=O)[C@H](Cc2c[nH]c3ccccc23)NC(=O)[C@H](Cc2ccccc2)NC(=O)[C@H](Cc2ccccc2)NC(=O)[C@H](CC(N)=O)NC(=O)[C@H](CCCCN)NC(=O)[C@@H](NC(=O)[C@@H]2CCCN2)CSSC[C@@H](C(=O)N[C@@H](CCCCN)C(=O)O)NC(=O)[C@H](CO)NC(=O)[C@H](CO)NC(=O)[C@H](Cc2ccccc2)NC1=O` (H-PCKNFFWKTFSSCK-OH; disulfide 2-13), “inactive”.
For the molecule `C/C(Nc1ccc2oc(=O)ccc2c1)=C1/C(=O)CC2[C@@H]1C2(C)C` (stereo partly drawn), the activity change, negative = inhibition entry is “inactive”.
On the same count and under the same terms, the same measure for `CCCCCCCC1=Cc2ccc(F)cc2C(C(C(=O)OC)C(=O)OC)N1C(=O)OC` (stereo not drawn): “inactive”; for `COc1ccc(CN(C)CCn2cc(C(=O)N3CCSCC3)nn2)cc1C`: “inactive”; for `CC(C)NC[C@H](O)c1ccc2ccccc2c1`: “inactive”.
Same read-out and setting: under `C/C=C(\C)C(=O)OC1C(OC(=O)C2(C)OC2C)c2cc3ccc(=O)oc3cc2OC1(C)C` (stereo not drawn) stands “inactive”; under `CCCN(C/C=C/I)C1CCc2ccc(O)cc2C1` (stereo not drawn), “inactive”.
As to `Cc1cnc(C(=O)N2CCOc3ccc(CN4CCCC(C(=O)c5cccnc5)C4)cc3C2)[nH]1` (stereo not drawn), the activity change, negative = inhibition entry is “inactive”.
Still for that read-out and setting: under `COC(=O)C(C(=O)OC)C1c2ccccc2C=C(C2CC2)N1C(=O)OC` (stereo not drawn) stands “inactive”.
Same read-out and setting: the same measure for `COC(=O)c1c(OCc2ccc(F)cc2)cc(=O)n2c1CCN(Cc1ccc3cccnc3c1)CC2`: “inactive”; for `CCN(CC)CCCC(C)Nc1ccnc2cc(Cl)ccc12` (stereo not drawn): “inactive”.
`C[C@@H]1C[C@H]2CC[C@H](O2)[C@H](C)C(=O)O[C@@H](C)C[C@@H]2CC[C@@H](O2)[C@@H](C)C(=O)O[C@H](C)C[C@H]2CC[C@H](O2)[C@H](C)C(=O)O[C@@H](C)C[C@@H]2CC[C@@H](O2)[C@@H](C)C(=O)O1`: the Potency is 0.562 µM (active).
The same measure, in the same setting: the same measure for `C[C@@]12CC[C@H]3[C@@H](CC[C@]4(O)C[C@H](O)CC[C@@]34C=O)[C@]1(O)CC[C@@H]2C1=CC(=O)OC1`: 1.26 µM (active).
